Details in all cases: concentration: 10 µM; 24 h
Experiment [1] concerns HCC1569. Put plainly: cell number relative to DMSO (% of DMSO); higher = more cells (less growth inhibition / toxicity). Summed up: (§1)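 For HCC1569 and TDF cells, compounds at 10 µM were applied for 24 h at 37 °C in triplicate in 384-well plates. Cells were fixed in 3.7% formaldehyde, stained for H1.0 and with DAPI, and imaged at ×10 over six fields per well. The endpoint, H1.0 nuclear intensity or cell number, is shown as percent of the plate control using the median of replicates. Positional effects were smoothed for HCC1569 only.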

In experiment [2] the test system is TDF. Described as above. Summed up: as §1
Experiment [3] has as its system TDF. Description: H1.0 immunofluorescence intensity relative to DMSO (% of DMSO); higher = stronger H1.0 induction, active = 120 or more. The procedure, abridged:
as §1

The subject of experiment [4] is HCC1569. Put plainly: H1.0 immunofluorescence intensity relative to DMSO (% of DMSO); higher = stronger H1.0 induction, active = 140 or more. Summed up: as §1

Where “and” joins values, the source holds several entries; their conditions need not be identical. Equal entries are not always repeated. ± gives the standard deviation of the averaged measurements.
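Wherever H1.0 immunofluorescence intensity relative to DMSO is given: TDF is a line of transformed human dermal fibroblasts of mesenchymal origin.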
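Wherever cell number relative to DMSO is given: TDF denotes transformed human dermal fibroblasts of mesenchymal origin.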

Take `CCCCCC(O)C=CC=CCC=CC=CC(O)CCCC(=O)O` (centres undefined): the figures for the cell number in experiment [1] and in experiment [2] were 115 and 98.1, respectively. For the same compound, the figures for the H1.0 immunofluorescence intensity in experiment [3] and in experiment [4] were 101 (inactive) and 86.5 (inactive), respectively.
Consider `COc1ccc2cc(OCC3(C(=O)O)CN(C(=O)c4ccc(F)cc4)C3)ccc2c1`, for which the cell number came to 105 in experiment [1] and 103 in experiment [2]. In addition, the H1.0 immunofluorescence intensity is 93.7 (inactive) in experiment [3] and 95.8 (inactive) in experiment [4].
As for `O=C(O)c1ccccc1Nc1ccccc1` [N-Phenylanthranilic acid], the cell number in experiment [1] stood at 102; in experiment [2] it was 104. The results for the H1.0 immunofluorescence intensity in experiment [3] and in experiment [4] were 100 (inactive) and 97.5 (inactive), respectively.
The matching figures for `CN1CCN(C2=c3ccccc3=Nc3ccc(Cl)cc3N2)CC1` [Clozapine]: 99.6 ± 4.2, 105 ± 0.29, 95.4 (inactive) and 106 (inactive).
`CN[C@H](CC(=O)O)C(=O)O` [N-Methyl-D-aspartic acid]: the cell number in experiment [1] amounted to 104; in experiment [2], 109. The H1.0 immunofluorescence intensity was 85.2 (inactive) in experiment [3] and 98.8 (inactive) in experiment [4].
Take `Cc1ccccc1N1CCN(S(=O)(=O)CC23CCC(CC2NC(=O)C(N)CCS(C)(=O)=O)C3(C)C)CC1.Cl` (centres undefined): the cell number came out at 101 in experiment [1] and 104 in experiment [2]. Also, the H1.0 immunofluorescence intensity was 94.1 (inactive) in experiment [3] and 99 (inactive) in experiment [4].
The matching figures for `CC(C)(C)NCC(O)COc1nsnc1N1CCOCC1.O=C(O)C=CC(=O)O` [(S)-Timolol maleate]: 106, 105, 87.4 (inactive) and 97.9 (inactive).
On to `Oc1cc(O)cc(/C=C/c2ccc(Br)cc2)c1` [5-[(E)-2-(4-bromophenyl)ethenyl]-1,3-benzenediol], for which the cell number in experiment [1] came out at 93.1; in experiment [2] it was 98.8. The H1.0 immunofluorescence intensity in experiment [3] was 95.4 (inactive); in experiment [4], 127 (inactive).
The matching figures for `Cc1cn2cc(C(=O)N(C)CCO)cc(N[C@@H]3CCOc4cccc(C)c43)c2n1`: 97.8, 104, 94 (inactive) and 106 (inactive).
`CCCCCCCCCCCCCCCC(=O)NCC(COP(=O)([O-])OCC[N+](C)(C)C)OCC` (racemic) [rac-2-Ethoxy-3-hexadecanamido-1-propylphosphocholine]: the cell number worked out at 96.1 in experiment [1] and 96.3 in experiment [2]. The H1.0 immunofluorescence intensity was 97.5 (inactive) in experiment [3] and 104 (inactive) in experiment [4].
Take `O=C1Nc2ccc(I)cc2C1=Cc1cc(Br)c(O)c(Br)c1`: the cell number is 98.5 and 105 in experiment [1]; 103 in experiment [2]. The H1.0 immunofluorescence intensity in experiment [3] was 93.5 (inactive) and 85.7 (inactive); in experiment [4], 110 (inactive) and 83.8 (inactive).
For the compound `O=c1ccc2cc(O)c(O)cc2o1` [Esculetin], the cell number in experiment [1] was determined as 101; in experiment [2], 94.7. Moreover, the results for the H1.0 immunofluorescence intensity in experiment [3] and in experiment [4] were 99.6 (inactive) and 101 (inactive), respectively.
Regarding `CCCCCCCCCCCC=CCC=CCCCC(=O)O` [Eicosa-5,8-dienoic acid (20:2 n-12)], the cell number in experiment [1] was 101; in experiment [2] it was 99.6. For the same compound, the figures for the H1.0 immunofluorescence intensity in experiment [3] and in experiment [4] were 96.8 (inactive) and 105 (inactive), respectively.
Regarding `CCC(C)C(=O)OC1CC(O)C=C2C=CC(C)C(CCC3CC(O)CC(=O)O3)C21` (centres undefined) [Pravastatin Lactone], the cell number in experiment [1] is 101; in experiment [2], 109. Besides, the values for the H1.0 immunofluorescence intensity in experiment [3] and in experiment [4] were 91.6 (inactive) and 110 (inactive), respectively.
Consider `O=C(O)CCCc1c[nH]c2ccccc12` [Indole-3-butyric acid], for which the cell number in experiment [1] turned out to be 104; in experiment [2], 99. In addition, the H1.0 immunofluorescence intensity in experiment [3] is 98.4 (inactive); in experiment [4] it was 86.6 (inactive).
As to `CCn1cc(C(=O)O)c(=O)c2cc(F)c(N3CCNC(C)C3)c(F)c21` (centres undefined) [Lomefloxacin], the cell number in experiment [1] stood at 101; in experiment [2], 90.9. Further, the H1.0 immunofluorescence intensity is 95.3 (inactive) in experiment [3] and 100 (inactive) in experiment [4].
Take `CCC1C(=O)OCC1Cc1cncn1C.O=[N+]([O-])O` (centres undefined) [Pilocarpine nitrate]: the cell number in experiment [1] came to 98; in experiment [2] it was 86.9. The H1.0 immunofluorescence intensity was 98.7 (inactive) in experiment [3] and 107 (inactive) in experiment [4].
As for `O=C(Nc1cccc2c(=O)cc(-c3nn[nH]n3)oc12)c1ccc(OCCCCc2ccccc2)cc1` [Pranlukast], the cell number was 101 in experiment [1] and 110 in experiment [2]. The H1.0 immunofluorescence intensity was 101 (inactive) in experiment [3] and 109 (inactive) in experiment [4].
Taken in the same sequence, the figures for `O=C1CSC(c2cccc(Br)c2)N1c1cc(Cl)ccc1O` (centres undefined) were 102, 96.5, 94.8 (inactive) and 103 (inactive).
Taken in the same sequence, the figures for `C[N+](C)(C)CCOC(N)=O` [Carbamylcholine] were 103, 107, 93.3 (inactive) and 99.8 (inactive).
As to `O=c1c(-c2ccc(O)cc2)coc2cc(OC3OC(CO)C(O)C(O)C3O)ccc12` (centres undefined) [Daidzin], the results for the cell number in experiment [1] and in experiment [2] were 95.7 and 108, respectively. Besides, the H1.0 immunofluorescence intensity in experiment [3] was 94.8 (inactive); in experiment [4], 89.9 (inactive).
As to `CCCCC=CCCCCCCCCC(=O)O` [10(Z)-Pentadecenoic acid], the cell number in experiment [1] was 101; in experiment [2], 102. Further, the values for the H1.0 immunofluorescence intensity in experiment [3] and in experiment [4] were 103 (inactive) and 104 (inactive), respectively.
Regarding `CS(=O)(=O)CCNCc1nc(-c2ccc3ncnc(Nc4ccc(OCc5cccc(F)c5)c(Cl)c4)c3c2)cs1.Cl.Cl`, the figures for the cell number in experiment [1] and in experiment [2] were 88.4 and 99.7, respectively. For the same compound, the H1.0 immunofluorescence intensity in experiment [3] was 99.4 (inactive); in experiment [4], 136 (inactive).
For `O=C(CCl)c1c[nH]c2ccccc12` [2-chloro-1-(1H-indol-3-yl)ethanone], the cell number in experiment [1] worked out at 63.6; in experiment [2] it was 55. Besides, the results for the H1.0 immunofluorescence intensity in experiment [3] and in experiment [4] were 125 (active) and 150 (active), respectively.
For the compound `CCCCCC=CCC=CCC=CCCCCC(=O)O` [6(Z), 9(Z), 12(Z)-Octadecatrienoic Acid], the cell number was found to be 101 in experiment [1] and 93.2 in experiment [2]. In addition, the values for the H1.0 immunofluorescence intensity in experiment [3] and in experiment [4] were 91.1 (inactive) and 105 (inactive), respectively.
`CC(Nc1nc(N2CCCC2)nc2ccccc12)c1ccccc1` (centres undefined) [N-(1-phenylethyl)-N-[2-(1-pyrrolidinyl)-4-quinazolinyl]amine]: the cell number is 83.8 in experiment [1] and 75.1 in experiment [2]. For the same compound, the values for the H1.0 immunofluorescence intensity in experiment [3] and in experiment [4] were 123 (active) and 120 (inactive), respectively.

These data come from the supplement of paper PMC7156485.
